Data on 39 compounds can be found in PubChem BioAssay (NCI).

This is part of a sample that, as a whole, favours compounds with a hit. Of some 83,000 tested, about 20% had one in any assay.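 Results are percent growth after 48 hours of single-concentration exposure. 100 means growth as in untreated cells, lower positive values show inhibition; negative values down to -100 show cell death.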 Activity calls are given as the source filed them. The calls were made as follows: active = growth percent below 10; inactive = the rest.

The first experiment concerns SN12C renal. In words: NCI-60 one-dose screen, 48 h (100 = growth as untreated, 0 = no growth, -100 = all killed). Particulars: 10 µM unless noted.
As for `O=C(Nc1ccc(F)cc1)Nc1ccc(CCO)cc1`, the growth was 101% (inactive). Regarding `O=[N+]([O-])c1cccc(C2CC(c3ccccc3)=Nc3ccccc3S2)c1` (stereo unspecified), the growth was 95.5% (inactive). On to `COc1cc(-c2c3sc(=O)[nH]c3nc3c2c(=O)[nH]n3C(C)C)cc2c1OCO2`, for which the growth was 99.4% (inactive). On the same count and under the same terms, as for `O=C(N/N=C/c1ccc(O)cc1O)c1cccnc1`, the figure is 57.2% (inactive). `CCCCCCCCOC(=O)CC[C@@H](C)[C@H]1CC[C@H]2[C@@H]3[C@H](OC(=O)CCN)C[C@@H]4C[C@H](OC(=O)CCN)CC[C@]4(C)[C@H]3C[C@H](OC(=O)CCN)[C@]12C`: the growth was 77.6% (inactive). With `CCOC(=O)N1CCN(c2nc(Nc3cc(C)[nH]n3)c3ccccc3n2)CC1`, the growth is 45.8% (inactive). On the same count and under the same terms, as for `Cc1ccc(C2CC3c4ccccc4C2C2CCCCN32)cc1` (stereo unspecified), the figure is 90.3% (inactive). On the same count and under the same terms, the value for `CC#Cc1nc2ccccc2c(=O)[nH]1` was 35.3% (inactive); that for `COc1c(C2CC(=O)Nc3c2cnn3Cc2ccco2)cc2c(c1OC)OCO2` (stereo unspecified) was 32.5% (inactive). `Oc1ccccc1/C=N/Nc1ccc2ccccc2n1`: the growth is 61.8% (inactive). The same measure, in the same setting: the value for `Cc1cc(Nc2nc(N3CCN(C)CC3)nc3ccccc23)n[nH]1` was 68.1% (inactive); that for `COc1cccc2c1C(=O)c1c(O)c3c(c(O)c1C2=O)C[C@@](O)(/C(C)=N/NC(=O)c1ccc(Cl)cc1)C[C@@H]3OC1CC(N)C(O)C(C)O1` (stereo partly specified) was 5.79% (active).

Regarding `C#Cc1nc2ccccc2c(=O)[nH]1`, the growth was -41.3% (active). Same read-out and setting: the value for `O=C1Nc2ccc(Br)cc2C12CC(c1ccccc1)=NN2` (stereo unspecified) was 61.7% (inactive); that for `CCCCCCCCCCCCN1CCCC(C)C1` (stereo unspecified) was 95.9% (inactive); that for `Cc1ccc(NC(=O)c2sc3nc4c(cc3c2N)C(=O)CCC4)cc1C` was 52.9% (inactive). With `O=C(NC(Cc1ccccc1)C(=O)CCl)OCc1ccccc1` (stereo unspecified), the growth is 56.7% (inactive). Still for that read-out and setting: the value for `COc1c(Cl)cc(Cl)cc1Cl` was 100% (inactive). Turning to `COc1cc(C2CC(=O)Nc3c2cnn3Cc2ccco2)cc2c1OCCO2` (stereo unspecified), the growth was 91.3% (inactive). Still for that read-out and setting: as for `O=C1Nc2ccccc2/C1=C/C(=N/c1nnc(-c2ccc(Cl)cc2)s1)c1ccccc1`, the figure is 35.5% (inactive); as for `CC(=O)OCC(=O)C1CCC=CC1OC(C)=O` (stereo unspecified), 99.4% (inactive); as for `c1c2c(cc3c1OCO3)Cc1cc3c(cc1Cc1cc4c(cc1C2)OCO4)OCO3`, 98.5% (inactive).

A further experiment concerns UO-31 renal. The experiment is described as above. Particulars: 10 µM unless noted.
On to `Cc1ccc2c(NCCCN(C)C)c3c(C)nn(C)c3nc2c1`, for which the growth is 26.5% (inactive).

With `CCc1ccccc1NC(=O)c1sc2nc3c(cc2c1N)C(=O)CCC3`, the growth is 44.5% (inactive). On to `C#Cc1nc(Nc2cc(C)[nH]n2)c2ccccc2n1`, for which the growth is -36.1% (active). Regarding `CC(=O)Oc1cc2cnc3c4cc(OC(C)=O)c(OC(C)=O)cc4ccc3c2cc1OC(C)=O`, the growth was -2.09% (active). The same measure, in the same setting: as for `Cc1cc(Nc2nc(-c3cccnc3)nc3ccccc23)n[nH]1`, the figure is 60.4% (inactive); as for `CNC(=S)N/N=C/CSC/C=N/NC(=S)NC`, 71.7% (inactive); as for `COc1ccc(CN(c2ccc(C)cc2)C2OC(=O)c3ccccc32)cc1OC` (stereo unspecified), 94.3% (inactive).

With `COc1cccc(-n2cc(-c3nc(Nc4cc(C)[nH]n4)c4ccccc4n3)nn2)c1`, the growth is 15.4% (inactive). Same read-out and setting: the value for `COc1cc(OC)c(/C=C/c2cc[n+](C)c3ccccc23)c(OC)c1` was 61% (inactive). Still for that read-out and setting: the value for `Cc1nn(-c2nc3ccccc3[nH]2)c2c1C(c1ccc3c(c1)OCO3)CC(=O)N2` (stereo unspecified) was 22.7% (inactive); that for `CC1(C)OCC2OC3(C(=O)O)OC(C)(C)OC3C2O1` (stereo unspecified) was 94.2% (inactive); that for `NCc1cn2cc(Cl)sc2n1` was 88.8% (inactive). As to `COc1ccc(/C=N\NC(=O)c2ccncc2)cc1O`, the growth was 77.8% (inactive). With `Nc1cc2nc3ccccc3sc-2cc1=O`, the growth is 42.8% (inactive). `N#CC1=C(N)Oc2c(ccc3ccccc23)C1c1cccs1` (stereo unspecified): the growth is 46.5% (inactive). Still for that read-out and setting: as for `CCOC(=O)c1ccc2c(c1)nc(/C=C/c1ccc(Cl)cc1)n2-c1cc(C(C)(C)C)[nH]n1`, the figure is 46.8% (inactive); as for `CCOC(=O)c1nc(Nc2cc(C)[nH]n2)c2ccccc2n1`, 76.7% (inactive); as for `O=C(Nc1ccc(F)cc1)Nc1ccc(CCO)cc1`, 94.1% (inactive). On the same count and under the same terms, the value for `O=[N+]([O-])c1cccc(C2CC(c3ccccc3)=Nc3ccccc3S2)c1` (stereo unspecified) was 59.7% (inactive); that for `COc1cc(-c2c3sc(=O)[nH]c3nc3c2c(=O)[nH]n3C(C)C)cc2c1OCO2` was 96.8% (inactive). Still for that read-out and setting: the value for `O=C(N/N=C/c1ccc(O)cc1O)c1cccnc1` was 22.2% (inactive); that for `CCCCCCCCOC(=O)CC[C@@H](C)[C@H]1CC[C@H]2[C@@H]3[C@H](OC(=O)CCN)C[C@@H]4C[C@H](OC(=O)CCN)CC[C@]4(C)[C@H]3C[C@H](OC(=O)CCN)[C@]12C` was 105% (inactive).

Consider `CCOC(=O)N1CCN(c2nc(Nc3cc(C)[nH]n3)c3ccccc3n2)CC1`, for which the growth is 47.4% (inactive). Still for that read-out and setting: the value for `Cc1ccc(C2CC3c4ccccc4C2C2CCCCN32)cc1` (stereo unspecified) was 91.7% (inactive); that for `CC#Cc1nc2ccccc2c(=O)[nH]1` was 22.9% (inactive). Still for that read-out and setting: the value for `COc1c(C2CC(=O)Nc3c2cnn3Cc2ccco2)cc2c(c1OC)OCO2` (stereo unspecified) was 59.4% (inactive); that for `Oc1ccccc1/C=N/Nc1ccc2ccccc2n1` was 16.4% (inactive). The same measure, in the same setting: as for `Cc1cc(Nc2nc(N3CCN(C)CC3)nc3ccccc23)n[nH]1`, the figure is 54.9% (inactive). On to `COc1cccc2c1C(=O)c1c(O)c3c(c(O)c1C2=O)C[C@@](O)(/C(C)=N/NC(=O)c1ccc(Cl)cc1)C[C@@H]3OC1CC(N)C(O)C(C)O1` (stereo partly specified), for which the growth was -40.4% (active). On to `C#Cc1nc2ccccc2c(=O)[nH]1`, for which the growth was -72% (active). Consider `O=C1Nc2ccc(Br)cc2C12CC(c1ccccc1)=NN2` (stereo unspecified), for which the growth is 48.4% (inactive). Still for that read-out and setting: the value for `CCCCCCCCCCCCN1CCCC(C)C1` (stereo unspecified) was 60.8% (inactive). The same measure, in the same setting: the value for `Cc1ccc(NC(=O)c2sc3nc4c(cc3c2N)C(=O)CCC4)cc1C` was 56.6% (inactive); that for `O=C(NC(Cc1ccccc1)C(=O)CCl)OCc1ccccc1` (stereo unspecified) was 59.6% (inactive); that for `COc1c(Cl)cc(Cl)cc1Cl` was 88.4% (inactive). Regarding `COc1cc(C2CC(=O)Nc3c2cnn3Cc2ccco2)cc2c1OCCO2` (stereo unspecified), the growth was 97% (inactive). As for `O=C1Nc2ccccc2/C1=C/C(=N/c1nnc(-c2ccc(Cl)cc2)s1)c1ccccc1`, the growth is -69.2% (active). For the compound `CC(=O)OCC(=O)C1CCC=CC1OC(C)=O` (stereo unspecified), the growth is 66.4% (inactive). Consider `c1c2c(cc3c1OCO3)Cc1cc3c(cc1Cc1cc4c(cc1C2)OCO4)OCO3`, for which the growth was 95.7% (inactive).
